Screening data as filed in PubChem.
Hits are enriched below; roughly 7.3% of the tested compounds scored in any of these assays.
HCMV inh: blocks human cytomegalovirus replication. AID 1259415. 410,000 compounds, 4.5% hits. HFF cells, HCMV-luciferase reporter, 72 h; hits give low values. activity change, negative = inhibition, % at 57.5 µM; in the data active means activity change below about -60%; inconclusive means no clear call, values can overlap the other calls; inactive means above about -39%
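Human foreskin fibroblasts infected with luciferase-reporter HCMV at MOI 1 PFU/cell, compounds at two doses. Luciferase measured 72 h post infection; normalized to buffer-only basal and Salinomycin (10uM) controls.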
AmpC inh detg: AmpC beta-lactamase inhibition with detergent present | P00811 | AmpC hydrolysis of nitrocefin, absorbance 480 nm, 0.01% Triton | Potency, µM (titrated, usually from 114 µM), without a hit: at the top dose activity change, negative = inhibition, most hits filed as inhibitors | 370,000 compounds, 0.041% hits;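 further: potency means the concentration at half of the fitted maximal effect; 0% = no-compound wells and -100% = no-enzyme wells; nearly all actives have a fitted effect of over 25% in size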
Target sequence (P00811 whole entry, looked up): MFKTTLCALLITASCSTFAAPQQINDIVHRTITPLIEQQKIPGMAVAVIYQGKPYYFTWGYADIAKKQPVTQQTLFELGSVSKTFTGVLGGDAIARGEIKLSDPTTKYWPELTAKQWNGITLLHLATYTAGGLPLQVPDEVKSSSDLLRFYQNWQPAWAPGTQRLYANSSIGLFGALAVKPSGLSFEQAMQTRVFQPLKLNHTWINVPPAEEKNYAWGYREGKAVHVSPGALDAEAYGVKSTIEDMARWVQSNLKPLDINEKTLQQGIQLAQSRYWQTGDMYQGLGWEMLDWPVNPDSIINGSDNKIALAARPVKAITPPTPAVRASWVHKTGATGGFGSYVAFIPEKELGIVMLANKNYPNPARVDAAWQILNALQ
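20 mM phosphate pH 7.0 + 0.01% (detergent screen) or 0.0001% Triton X-100; 5.3 nM AmpC reagent; cpd preinc 15 min RT; nitrocefin (800 uM stock) to start; A480 q20 s × 4 min; Activity was normalised to no-enzyme and no-compound control wells.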
AmpC inh no detg: blocks E. coli AmpC beta-lactamase in detergent-free assay; P00811; AmpC nitrocefin hydrolysis, absorbance 480 nm, 0.0001% Triton; Potency, µM (top dose mostly 57.1 µM), without a hit: top-dose activity change, negative = inhibition, actives largely listed as inhibitors; 330,000 compounds, 0.52% hits; AID 485341;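 further: potency means the concentration at half of the fitted maximal effect; plate controls were no compound for no effect and no enzyme for full effect; nearly all actives have a fitted effect of over 20% in size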
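AmpC (5.3 nM in the dispensed reagent) in 20 mM phosphate pH 7.0 with 0.01% (detergent screen) or 0.0001% Triton X-100 was preincubated with compounds for 15 min at room temperature. Nitrocefin was then added from an 800 uM solution, and hydrolysis was followed at 480 nm.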
HCV inhibitor: inhibitors of hepatitis C virus infection. Huh7.5.1 HCVcc-Cre infection, luciferase reporter, 44 h. Potency, µM (doses to about 41.8 µM), for the others: top-dose activity change, negative = inhibition, usual class: inhibitors. 340,000 compounds, 3.4% hits; further: potency means the concentration at half of the fitted maximal effect
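Whole-lifecycle infectious HCVcc-Cre system; cells 1,000/well, compound then virus (~0.5 moi) added 4 h after plating, 44 h culture. Luciferase read 15 sec following 15 min substrate incubation, room temp.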
FMDV antiviral: blocks foot and mouth disease virus; FMDV antiviral cell-based qHTS; Potency, µM (doses to about 57.9 µM), inactives show top-dose activity change, negative = inhibition, usual class: inhibitors; 410,000 compounds, 1.2% hits; calls by dose curve; tested in HEK293T cells; further: read-out not given here; potency means the concentration at half of the fitted maximal effect; nearly all actives have a fitted effect of over 45% in size
* = called active by the depositor. Unless noted, the call rests on the fitted dose curve; in most records, active means well fitted curve in the direction sought with a large enough effect; inconclusive means small, poorly fitted or top-dose-only effect, or another doubt; inactive means no such curve, though single readings can be large; an effect the other way counts as inactive or inconclusive. Unless noted, on the % scale 0 is the no-effect control and ±100 the full control effect.

Screening CCCCNC(=O)c1sc2ncnc(NCC3CCCO3)c2c1C (stereo not drawn) returned FMDV antiviral 0.8%.
CCOc1ccc(-c2nn(-c3ccccc3)cc2C2NC(=O)NC(C)=C2C(=O)OC(C)C)cc1 (stereo not drawn) was read as HCMV inh -67.4*, AmpC inh detg 9.6% and FMDV antiviral -5.3%.
`COc1ccc(-c2noc(CCC(=O)Nc3cc(Cl)c(OC)cc3OC)n2)cc1` gave HCMV inh -38.0, AmpC inh detg -7.1%, AmpC inh no detg 12.7%, HCV inhibitor 3.98µM* and FMDV antiviral -21.2%.
For COc1ccc(Nc2oc(COc3ccc(OC)cc3)nc2C#N)cc1 the results were HCMV inh -69.7*, AmpC inh detg -5.6%, AmpC inh no detg -26.4%, HCV inhibitor inconclusive and FMDV antiviral 0.0%.
`Cc1cccc(C(=O)N2CCCC(Nc3ccc(C)c(C)c3)C2)n1` (stereo not drawn) gave HCMV inh -19.5, AmpC inh detg -2.6%, AmpC inh no detg 76.2%, HCV inhibitor 12.1% and FMDV antiviral -10.3%.
CCc1cccc(C)c1NC(=S)NCc1ccc2c(c1)cc(C)n2C was read as HCMV inh -91.3*, AmpC inh detg inconclusive, AmpC inh no detg -13.7%, HCV inhibitor inconclusive and FMDV antiviral -12.7%.
For Cc1ccc(-c2noc(C3CCCN(C(=O)c4ccccc4Br)C3)n2)cc1 (stereo not drawn) the results were HCMV inh inconclusive, AmpC inh detg -11.9%, AmpC inh no detg 71.5%, HCV inhibitor 10µM* and FMDV antiviral 5.2%.
For CC1CCCC(C)N1C(=O)COC(=O)C12CC3CC(CC(Cl)(C3)C1)C2 (stereo not drawn) the results were HCMV inh -62.6*, AmpC inh detg -14.8%, AmpC inh no detg 32.7%, HCV inhibitor -6.5% and FMDV antiviral -16.8%.
NC(=O)C1CCN(C(=O)C2(NC(=O)Nc3cccc(F)c3)CCCCC2)CC1 was read as HCMV inh 3.0, AmpC inh detg inconclusive, AmpC inh no detg -4.7%, HCV inhibitor 11.2% and FMDV antiviral 2.7%.
Screening CN(c1ccccc1)S(=O)(=O)c1ccc(NC(=O)c2cc(=O)c3ccccc3o2)cc1 returned HCMV inh 0.6, AmpC inh detg 8.3% and FMDV antiviral inconclusive.
For Cc1c(C)c2ccc(OCc3ccc(C(=O)O)o3)c(C)c2oc1=O the results were HCMV inh -101.2*, AmpC inh detg -14.9%, AmpC inh no detg -17.9%, HCV inhibitor 19.0% and FMDV antiviral 17.8µM*.
For CCN1CCN(C(=O)c2cnn3c(C(F)F)cc(-c4ccc(C)cc4)nc23)CC1 the results were HCMV inh 31.1, AmpC inh detg -0.6%, AmpC inh no detg 87.2%, HCV inhibitor -26.7% and FMDV antiviral -23.9%.
For CCCNc1nc2c(c(=O)n(C)c(=O)n2C)n1CC(O)COc1ccccc1 (stereo not drawn) the results were HCMV inh 0.1, AmpC inh detg 15.2% and FMDV antiviral inconclusive.
Screening COc1ccc(NC2C(c3ccc(OC)cc3)=Nc3ccccc3-n3nnnc32)cc1 (stereo not drawn) returned HCMV inh -3.0.
Cc1nc2nc(SCC(=O)NCCCN3CCCCCC3)nn2c(C)c1Cc1ccccc1Cl was read as HCMV inh active, AmpC inh detg 3.5%, AmpC inh no detg 114.1%, HCV inhibitor inconclusive and FMDV antiviral 4.0%.
`Cc1ccc(CN2C(=O)C(=O)c3cc(Br)cc(C)c32)cc1` gave HCMV inh -103.1*, AmpC inh detg 6.1% and FMDV antiviral inconclusive.
Screening CNC(=O)c1ccsc1NC(=O)CCS(=O)(=O)c1ccc(F)cc1 returned HCMV inh -17.8, AmpC inh detg inconclusive, AmpC inh no detg -12.4%, HCV inhibitor -8.7% and FMDV antiviral -29.5%.
Screening CCOC(=O)C1(Cc2cccc(F)c2)CCN(Cc2cn(CC)nc2C)CC1 returned HCMV inh 0.1, AmpC inh detg 5.6%, AmpC inh no detg -5.0%, HCV inhibitor inconclusive and FMDV antiviral -24.9%.
